OTUD3 block – human OTUD3 deubiquitinase inhibition; 47,000 compounds, 0.7% hits; purified OTUD3, Ub-rhodamine fluorescence, 2 h; inhibition, % at 25 µM
USP30 block – human USP30 deubiquitinase inhibition | 47,000 compounds, 5.3% hits | purified USP30, Ub-rhodamine cleavage fluorescence | Q70CQ3 | inhibition, % at 25 µM
USP28 block – human USP28 deubiquitinase inhibition; 47,000 compounds, 3% hits; inhibition, % at 25 µM; Q96RU2; AID 1645857; purified USP28, Ub-rhodamine cleavage fluorescence, 30 min
USP17 inh – blocks human USP17 ubiquitin-rhodamine cleavage | A8MUK1 | purified USP17, Ub-rhodamine cleavage fluorescence, 3 h | inhibition, % at 50 µM | 47,000 compounds, 6.5% hits | AID 1645855
Target sequence (A8MUK1 whole entry, looked up): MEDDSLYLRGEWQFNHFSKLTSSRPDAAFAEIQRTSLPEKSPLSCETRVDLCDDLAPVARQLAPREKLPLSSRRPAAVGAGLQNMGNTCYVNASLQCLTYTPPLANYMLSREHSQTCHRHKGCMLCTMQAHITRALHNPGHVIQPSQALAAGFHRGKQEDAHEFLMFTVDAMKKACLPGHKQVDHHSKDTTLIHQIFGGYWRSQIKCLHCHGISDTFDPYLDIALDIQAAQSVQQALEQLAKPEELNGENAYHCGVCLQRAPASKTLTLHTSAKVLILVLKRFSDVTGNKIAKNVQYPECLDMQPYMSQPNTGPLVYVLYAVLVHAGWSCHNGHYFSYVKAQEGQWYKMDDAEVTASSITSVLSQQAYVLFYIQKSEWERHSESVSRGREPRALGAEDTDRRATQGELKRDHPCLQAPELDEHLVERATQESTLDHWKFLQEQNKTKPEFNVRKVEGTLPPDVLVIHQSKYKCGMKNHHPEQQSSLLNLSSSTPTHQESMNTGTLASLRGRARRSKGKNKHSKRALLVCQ
Starred values were filed as active, the others as inactive; . = no result shown. Compounds with a hit are over-represented: about 11% of the library has one in this group of screens. Cut-off read from the data, not from the text of the source: active = inhibition above about 30%; inactive = the rest.

SMILES	OTUD3 block	USP30 block	USP28 block	USP17 inh
COc1ccc(CNC(=O)c2ncoc2-c2ccc(OC)cc2)cc1	18	21	25	8
Cc1cccc(C)c1NC(=O)CCc1nc(CSc2nc3ccccc3o2)no1	20	31*	27	10
Cc1cc(C)c(NC(=O)Cn2c(=O)n(Cc3ccccc3)c(=O)c3nn(C)cc32)c(C)c1	44*	85*	64*	68*
O=C(NC1CC1)c1cc(-c2cccnc2)n(-c2ccccc2)n1	12	31*	16	16
c1cc(-c2ccc3c(c2)OCO3)n2ncnc2n1	-5	-2	-14	.
Cc1ccccc1N1CC(c2nnc(NC(=O)CCc3ccccc3)s2)CC1=O (configuration not stated)	-79	21	9	6
O=C(Cc1cccnc1)N[C@@H]1CC[C@@H](Oc2ccccc2)[C@@H](O)[C@@H]1O	1	18	7	31*
O=C(Nc1ccncc1)c1nn(-c2ccc(F)cc2)c2c1CCCCC2	-5	9	20	-11
Fc1ccc(-c2nc(C3CC3)ncc2-c2nnnn2-c2ccccc2)cc1F	18	30*	17	15
Cc1cc(C2CN(C(=O)c3cccc4c3OCCO4)CCO2)nc(C)n1 (configuration not stated)	-5	-4	-21	-9
O=C1CC(c2nc3ccccc3n2CCOc2ccc(Cl)cc2)CN1c1ccccc1 (configuration not stated)	15	72*	25	66*
COc1ccc(CNC(=O)CN2CCSc3ccccc32)cc1	-4	-16	-10	-15
Cc1cc(C)cc(-n2ccn3c(CCC(=O)NCc4cccnc4)nnc3c2=O)c1	-1	-3	-5	0
Cc1noc(-c2cc(=O)n(CC(=O)Nc3ccccc3Cl)c3ccccc23)n1	-5	1	-5	6
Cc1c(C(=O)NCc2cccc(F)c2)sc2ncnc(N3CCCC3)c12	-1	-1	5	5
Cc1ccc(NC(=O)CCn2nc(C)c(S(=O)(=O)N3CCOCC3)c2C)cc1	-6	-14	-3	-11
COc1ccc(Cl)cc1C(=O)Nc1cnc(N2CCOCC2)nc1	-8	-15	-16	.
CCOc1ccccc1NC(=O)Cn1c(=O)n(CCC(=O)NCc2ccc3c(c2)OCO3)c(=O)c2sccc21	0	.	.	60*
Cc1ccccc1OCC(=O)OCC(=O)N(C)c1ccccc1	9	16	0	4
C[C@@H]1OC(O[C@@H]2C[C@H](c3ccc4c(c3O)C(=O)C3=C(C4=O)[C@@]4(OC5CC[C@H](O)[C@H](C)O5)C(=O)C[C@](C)(O)C[C@@]4(O)C=C3)O[C@H](C)C2O)CC[C@@H]1O[C@H]1C[C@@H](O)[C@H](O)[C@@H](C)O1 (some centres not stated)	-85	-389	-200	-45
CCOc1ccc(S(=O)(=O)n2cc3c(=O)n(C)c(=O)n(C)c3n2)cc1	-1	9	-7	33*
c1csc(-c2nc(NC3CCCCC3)c3ccccc3n2)c1	-21	-4	-7	13
Cc1cc(C(=O)N2CCOCC2)c2cc(Cl)ccc2n1	0	-12	-1	-2
Cc1ccccc1-c1nc(Cn2ccnc2C)no1	2	14	32*	9
COc1ccccc1NC(=O)CCc1nc(CSc2nc3ccccc3o2)no1	15	21	33*	-8
SMILES	OTUD3 block	USP30 block	USP28 block	USP17 inh
Cc1cccc(-c2nc3n(CC(=O)Nc4ccc(Cl)cc4)c(C)cc(=O)n3n2)c1	8	26	6	68*
CCc1cccc(NC(=O)Cn2cc(C(=O)N3CCCC3)c(=O)c3ccc(C)nc32)c1	0	-16	6	-4
O=C(NCC1CC1)[C@H]1CO[C@H]2CCN(Cc3nccs3)C[C@H]2C1	9	27	10	.
COc1ccc([N+](=O)[O-])cc1NS(=O)(=O)c1cc(C(=O)NCc2cccnc2)ccc1Cl	6	17	0	-21
COc1cccc(Oc2nc3c(c(=O)n(C)c(=O)n3C)n2Cc2ccccc2F)c1	9	4	-7	3
COc1ccc(OC)c(C2CC(=O)Nc3n[nH]c(-c4ccccc4)c32)c1 (configuration not stated)	9	36*	10	72*
COc1ccc(-c2nnc(-c3nc(NCCc4cnc[nH]4)c4ccccc4n3)o2)cc1	-7	0	-6	1
COc1ccccc1CNC(=O)c1ccc(-c2csc(C)n2)cc1	-2	1	27	-1
COc1ccc(N(CC(=O)Nc2cccc(F)c2)S(=O)(=O)c2ccc(OC)c(OC)c2)cc1	22	51*	20	36*
CS(=O)(=O)N1CCCc2cc(C(=O)Nc3ccc4c(c3)OCO4)ccc21	14	12	85*	4
Cc1cccc(NC(=O)c2ccc3noc(-c4ccc(F)cc4)c3c2)c1	-3	-41	-21	-17

Screens from PubChem BioAssay.
